Reference: ChEMBL document CHEMBL3433997, “St. Jude Leishmania screening dataset” (2016)

Legend:
Assay type in all cases: functional
[1] = target: Solute carrier family 2, facilitated glucose transporter member 1 (Homo sapiens) (UniProt P11166); assay: ST_JUDE_LEISH: Cytotoxicity at 2uM final concentration against transgenic Leishmania Mexicana promastigotes LmGLUT1 that are glucose transport deficient and complemented with the human glucose transporter GLUT1. Activity is measured by DNA content using SYBR green in vitro
Sequence of Solute carrier family 2, facilitated glucose transporter member 1 (Homo sapiens) (P11166 whole entry): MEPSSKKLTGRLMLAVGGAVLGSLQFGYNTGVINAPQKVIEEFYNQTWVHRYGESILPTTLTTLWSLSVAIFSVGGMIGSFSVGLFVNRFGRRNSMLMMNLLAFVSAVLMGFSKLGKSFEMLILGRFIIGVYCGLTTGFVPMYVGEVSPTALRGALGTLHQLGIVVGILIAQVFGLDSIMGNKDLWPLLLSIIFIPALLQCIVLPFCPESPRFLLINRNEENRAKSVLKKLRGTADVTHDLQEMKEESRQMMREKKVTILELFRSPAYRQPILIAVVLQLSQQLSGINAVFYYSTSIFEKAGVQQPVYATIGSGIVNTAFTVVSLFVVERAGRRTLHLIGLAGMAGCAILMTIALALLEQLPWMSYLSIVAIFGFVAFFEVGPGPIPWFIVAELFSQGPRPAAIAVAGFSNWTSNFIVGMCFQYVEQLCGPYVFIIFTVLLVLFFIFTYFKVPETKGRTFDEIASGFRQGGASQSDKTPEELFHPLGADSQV

[2] = target: Hexose transporter 1 (Plasmodium falciparum) (UniProt O97467); assay: ST_JUDE_LEISH: Cytotoxicity at 2uM final concentration against transgenic Leishmania Mexicana promastigotes LmPfHT that are glucose transport deficient and complemented with the Plasmodium falciparum hexose transporter. Activity is measured by DNA content using SYBR green in vitro
[3] = target: Glucose transporter (Leishmania mexicana) (UniProt O61059); assay: ST_JUDE_LEISH: Cytotoxicity at 2uM final concentration against transgenic Leishmania Mexicana promastigotes LmGT2 that are glucose transport deficient and complemented with the L. Mexicana glucose transporter 2. Activity is measured by DNA content using SYBR green in vitro

Compound	inhibition [1] [%]	inhibition [2] [%]	inhibition [3] [%]
CN1CC=C(c2csc3ccc(NC(=O)Nc4ccc(-c5ccncc5)c5ccccc45)cc23)CC1	3.83	3.39	-1.21
c1ccc(Oc2ccc(Nc3nc(NCCc4c[nH]cn4)nc(NC4CCCC4)n3)cc2)cc1	5.3	5.86	6.19
COc1ccc2ncc(F)c(CCN3CCC(NCc4cc(OC)c5c(c4)OCCO5)CC3)c2n1	7.06	6.92	1.31
CCCCCCc1cc(OC)c(OC)cc1C(C)Nc1ccnc2cc(Cl)ccc12 (centres undefined)	8.21	5.09	0.14
O=[N+]([O-])c1ccc(Nc2nc(N/N=C/c3ccc(-c4ccc([N+](=O)[O-])cc4)o3)nc(Nc3ccccc3)n2)cc1	0.17	-3.33	-5.8
CCOc1ccccc1CNc1nccc(NCc2ccccc2OC)n1	2.53	4.16	2.05
COc1ccc(-c2ccc(NC(=O)c3ccc(C#N)cc3)cc2)cc1CN1CCCN(C)CC1	3.03	3.17	-0.21
CCCOc1ccc(C=C(CC(=O)O)c2nc3ccccc3s2)cc1OCC	2.27	2.53	-7.54
O=C(NCc1cccc(C(F)(F)F)c1)c1ccc(-c2nc3cc(F)c(F)cc3[nH]2)cc1	1.11	-2.13	4.61
CCc1ccc(Cc2cnc3nc(N)nc(N)c3c2C)cc1	8.4	13.2	8.26
COc1ccc2c(=O)c(I)c(C)[nH]c2c1	-1.2	-1.12	-3.12
CCOC(=O)N1CCC(NC(=O)c2ccc(C(C)(C)C)cc2OC)CC1	3.46	3.5	3.13
Cc1cc(-c2cnc(N)c(-c3ccc(N4CCN(C)CC4)nc3)c2)cc(C)c1O	1.2	0.69	0.74
Cc1ccc(O)cc1Nc1ccnc2cc(-c3cccc(CNCCS(C)(=O)=O)c3)ccc12	1.09	0.12	-3.77
N#Cc1ccc(CNCCCCCCCNCc2ccc(-c3ccccc3)cc2)cc1	4.19	5.01	5.28
Clc1ccc(CNc2nc(NCCc3c[nH]cn3)nc(NC3CCCCC3)n2)cc1	0.15	-1.21	-0.72
CC(=O)c1c[nH]c(C(=O)Nc2ccc(-c3cn4ccccc4n3)cc2)c1	11.8	10.9	10.2

Compound	inhibition [1] [%]	inhibition [2] [%]	inhibition [3] [%]
Cc1nc2nc(N)nc(N)c2c(C)c1Cc1cccc(C#N)c1	3.44	2.87	2.88
CN1CCN(CC2(Nc3nccc(NCc4ccc(Cl)cc4Cl)n3)CCCCC2)CC1	6.66	7.74	6.18
COc1ccc(OCc2ccccn2)c(C2CCN(CCCCNC(=O)c3ccc(NC(=O)c4ccc(Cl)cc4)cc3)CC2)c1	1.01	-4.32	-2.76
O=C(Nc1ccc(-c2cccc(-c3nc4cc(F)ccc4[nH]3)c2)cc1)Nc1ccc(F)c(F)c1F	5.34	7.02	6.78
COCCNc1nc(N2CCC(CNC(=O)c3ccc(-c4ccc(C(=O)N(C)C)cc4C)cc3)CC2)nc2cc(OC)c(OC)cc12	-0.42	1.09	1.17
CC(=O)Nc1ccc(CN2CCc3ccc(NS(=O)(=O)c4cccc(OCc5ccc(Cl)cc5)c4)cc3CC2)s1	2.65	-0.08	0.54
CNc1ccc(CNCc2ccc(-c3ccc(-c4nc5cc(C(F)(F)F)ccc5[nH]4)s3)cc2)cc1	2.19	0.49	-0.01
O=C(Nc1ccccc1)Nc1ccc(-c2cccc(-c3nc4cc(C(F)(F)F)ccc4[nH]3)c2)cc1	4.44	0.5	2.05
CC(C)C1C(O)=C(c2ccc3ccccc3c2)C(=O)N1CC1CCCCC1 (centres undefined)	1.23	1.04	-8.52
CN(C)c1ccc(Br)c(Br)c1	3.2	4.63	-1.28
COc1ccc2[nH]c(C)cc(=NN=Cc3ccccc3Cl)c2c1	5.14	5.23	1.92
CN=C(NC)c1cccc(NC(=O)C=Cc2ccc(C=CC(=O)Nc3cccc(C(=NC)NC)c3)cc2)c1	0.52	2.48	-0.11
CCNc1cc(CCCC(=O)OCC)nc(Nc2ccc(C)cc2)n1	10.3	13	10.3
CC(C)Nc1ccc(Nc2ccnc3cc4ccccc4cc23)cc1	1.19	4.38	0.5
CNc1ccc(CNCc2cccc(-c3ccc(-c4nc5cc(C(F)(F)F)ccc5[nH]4)cc3)c2)cc1	-1.26	1.48	1.39
CCN(CC)CCN(Cc1ccc(-c2ccc(C(F)(F)F)cc2)cc1)C(=O)Cn1c(CCc2cccc(F)c2F)nc(=O)c2cc(F)c(F)cc21	9.33	7.63	9.47
